# Source: PubChem BioAssay (NCI)
# About 83,000 compounds went through this panel and 20% of them were active in at least one assay; those are over-represented in the sample as a whole.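 Interpretation: 100, growth as untreated; towards 0, rising growth inhibition; 0, no net growth; 0 to -100, cell death. Compounds scoring below 10 were considered active.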 Values without a mark were called inactive. Active and inactive are the calls of the source.
# System: RXF 393 renal
# Assay: NCI-60 one-dose screen, 48 h (100 = growth as untreated, 0 = no growth, -100 = all killed)
# Conditions: 10 µM unless noted
row,SMILES,growth
1,CCOC(=O)C1=C(C)Nc2nnc(Nc3ccccc3)n2C1c1ccccc1 (stereo not drawn),80%
2,COc1cc(OC)c(S(N)(=O)=O)cc1C(=O)/C=C/c1ccccc1,-29.7% (active)
3,CCOC(=O)/C(F)=C/C1CC1C1CCCCC1 (stereo not drawn),108%

# System: SF-268 CNS
# Assay: as above
# Conditions: 10 µM unless noted
row,SMILES,growth
1,CC(=O)Oc1ccc(CCN2C(=O)CSC2=S)cc1,92.1%
2,COc1cc(/C=N/n2cnc3oc(-c4ccccc4)cc3c2=N)cc(CN2CCOCC2)c1O,72.4%
3,CCOC(=O)/C=c1\sc2n(c1=O)C1C(NN=2)N(CC)C(=O)N1CC (stereo not drawn),81.1%
4,CN(C)c1ccc(/C=N/Nc2nc(N/N=C/c3ccc(N(C)C)cc3)nc(N3CCOCC3)n2)cc1,97.8%
5,COc1cc2oc(-c3cccc(NC(=O)c4cc(NC(=O)[C@H](C)NC(=O)OC(C)(C)C)ccc4C)c3)cc(=O)c2c(OC)c1OC,79.4%
6,CN1CCN(Cc2ccc(NC(=O)c3cncc(C#Cc4cnc5ccc(NC6CCOCC6)nn45)c3)cc2C(F)(F)F)CC1,-47.5% (active)
7,O=C(Nc1ccc(Cl)cc1)Nc1nc2ccc([N+](=O)[O-])cc2s1,7.98% (active)
8,CCCCCCNC(=O)Oc1ccc(/C(=C(/C)c2ccc(OC)cc2)c2ccc(OCCN3CCCC3)cc2)cc1,83.6%
9,O=c1c2ccccc2nc(COc2ccccc2)n1/N=C/C=C/c1ccccc1,97.5%
10,CCCCCc1ccc(S(=O)(=O)N(C(C)=O)c2cccc(-c3csc(N(CCN4CCN(C)CC4)C(C)=O)n3)c2)cc1,63.2%
